From the antibiotic and cytotoxicity screens of Wong et al. (2023)
About 3,300 (8.5%) of roughly 39,000 compounds were called active. The full list was thinned out, with actives kept by preference.

test system: HepG2; test: cytotoxicity call (relative viability < 0.9); settings: 10 µM

Row | SMILES | cytotoxicity call
1 | COc1ccc(NC(=O)Nc2ccc3c(c2)C(=O)N([C@H](C)CO)C[C@@H](C)[C@H](CN(C)Cc2ccc(-c4ccccc4)cc2)O3)cc1 | active
2 | C[C@@H]1CN([C@H](C)CO)C(=O)Cc2cc(NC(=O)Cn3cnnn3)ccc2O[C@H]1CN(C)Cc1ccc(Cl)c(Cl)c1 | inactive
3 | CC(C)c1nc2cc3sc(C(C)C)nc3cc2s1 | inactive
4 | C[C@@H]1CCCCO[C@H](CN(C)S(=O)(=O)c2cccs2)[C@H](C)CN([C@H](C)CO)C(=O)c2cc(NS(=O)(=O)c3ccc(Cl)cc3)ccc2O1 | inactive
5 | O=C(c1ccc(Cl)cc1)c1coc2c1cc(O)c1ccccc12 | active
6 | C[C@H]1CN([C@@H](C)CO)C(=O)c2cccc(NC(=O)c3ccc(-c4nccs4)cc3)c2O[C@@H]1CN(C)CC1CCCCC1 | inactive
7 | C[C@@H]1CN([C@H](C)CO)S(=O)(=O)c2ccc(C#CCN(C)C)cc2O[C@H]1CN(C)C(=O)Nc1ccccc1F | inactive
8 | CC(=O)Nc1cc(C(C)C)c(C(C)C)cc1C(C)C | inactive
9 | Cc1noc(C)c1S(=O)(=O)N(C)C[C@H]1OCCCC[C@H](C)Oc2ccc(NS(=O)(=O)c3cn(C)cn3)cc2C(=O)N([C@@H](C)CO)C[C@@H]1C | inactive
10 | Cc1ccc(S(=O)(=O)Nc2ccc3c(c2)C(=O)N([C@@H](C)CO)C[C@@H](C)[C@@H](CN(C)S(C)(=O)=O)O3)cc1 | inactive
11 | CN[C@@H]1[C@@H](O)[C@@H](O[C@@H]2[C@@H](O)[C@H](O[C@H]3OC(CN)=CC[C@H]3N)[C@@H](N)C[C@H]2N)OC[C@]1(C)O | inactive
12 | COc1ccc(S(=O)(=O)N(C)C[C@H]2OCCCC[C@@H](C)Oc3ccc(NC(=O)Nc4ccc(F)cc4)cc3C(=O)N([C@@H](C)CO)C[C@@H]2C)cc1 | inactive
13 | C[C@H](CO)N1C[C@H](C)[C@H](CN(C)S(=O)(=O)c2ccccc2)Oc2cc(C#Cc3ccncc3)ccc2S1(=O)=O | active
14 | CC(C)NC(=O)N(C)C[C@H]1Oc2ccc(NS(=O)(=O)c3ccccc3)cc2C(=O)N([C@@H](C)CO)C[C@H]1C | inactive
15 | COc1cccc(NC(=O)N(C)C[C@@H]2Oc3cc(C#CC4(O)CCCC4)ccc3S(=O)(=O)N([C@@H](C)CO)C[C@H]2C)c1 | inactive
16 | Cc1ccc(S(=O)(=O)Nc2ccc3c(c2)C(=O)N([C@@H](C)CO)C[C@@H](C)[C@H](CN(C)Cc2ccc4c(c2)OCO4)OCCCC[C@@H](C)O3)cc1 | inactive
17 | CCc1nc2ccc(C(=O)Nc3cccc(OCC(=O)N(C)C)c3)cn2c1N(C)Cc1cc2ccccc2s1 | inactive
18 | C[C@H]1CN([C@@H](C)CO)C(=O)Cc2cc(NC(=O)NC3CCCCC3)ccc2O[C@H]1CN(C)Cc1ccc(C(=O)Nc2ccccc2N)cc1 | active
19 | C[C@H]1CN([C@@H](C)CO)C(=O)c2cccc(NS(=O)(=O)c3ccc(Cl)cc3)c2O[C@H]1CN(C)Cc1ccc(Cl)c(Cl)c1 | inactive
20 | C[C@H]1CN([C@@H](C)CO)S(=O)(=O)c2ccc(C#Cc3ccncc3)cc2O[C@@H]1CN(C)S(=O)(=O)c1ccc(F)cc1 | inactive
21 | C[C@H](CO)N1C[C@H](C)[C@@H](CN(C)C(=O)Nc2cccc(Oc3ccccn3)c2)OCc2cnnn2CCCC1=O | inactive
22 | C[C@@H]1CN([C@H](C)CO)C(=O)Cc2cc(NC(=O)Cc3cn(C)c4ccccc34)ccc2O[C@H]1CN(C)Cc1ccc(Cl)c(Cl)c1 | inactive

Row | SMILES | cytotoxicity call
23 | C[C@H](CO)N1C[C@H](C)[C@H](CN(C)CC2CCCCC2)Oc2ccc(NC(=O)Cc3cn(C)c4ccccc34)cc2CC1=O | inactive
24 | C[C@@H]1CC[C@@]2(OC1)O[C@H]1C[C@H]3[C@H]4C[C@@H](O)[C@H]5C[C@@H](O[C@@H]6O[C@H](CO)[C@H](O[C@@H]7O[C@H](CO)[C@@H](O)[C@H](O[C@@H]8OC[C@@H](O)[C@H](O)[C@H]8O)[C@H]7O[C@@H]7O[C@H](CO)[C@@H](O[C@@H]8O[C@H](CO)[C@@H](O)[C@H](O)[C@H]8O)[C@H](O)[C@H]7O)[C@H](O)[C@H]6O)CC[C@]5(C)[C@@H]4CC[C@]3(C)[C@H]1[C@@H]2C | active
25 | COc1ccc(N(C(=O)CCl)[C@@H](C(=O)NCCc2ccccc2)c2ccc(Cl)s2)cc1Cl | active
26 | C[C@@H]1CN([C@H](C)CO)C(=O)Cc2cc(NC(=O)CCCN(C)C)ccc2O[C@@H]1CN(C)Cc1ccc(Oc2ccccc2)cc1 | active
27 | CCOC(=O)N(C)C[C@H]1OCc2cnnn2CCCC(=O)N([C@@H](C)CO)C[C@H]1C | inactive
28 | Cc1ccc(S(=O)(=O)Nc2ccc3c(c2)C(=O)N([C@H](C)CO)C[C@H](C)[C@@H](CN(C)Cc2ccc(Cl)c(Cl)c2)O3)cc1 | active
29 | C[C@@H]1CN([C@@H](C)CO)C(=O)Cc2cc(NC(=O)c3ccncc3)ccc2O[C@H]1CN(C)S(C)(=O)=O | inactive
30 | COc1ccc(CN(C)C[C@@H]2OCCCC[C@@H](C)Oc3ccc(NC(=O)Nc4ccc(F)cc4)cc3C(=O)N([C@H](C)CO)C[C@@H]2C)cc1 | inactive
31 | Cc1ccc(C(=O)Nc2cccc(C(F)(F)F)c2)cc1Nc1nc(-c2cccnc2)nc2c1cnn2C | active
32 | C[C@@H]1CN([C@@H](C)CO)C(=O)c2cccc(NS(=O)(=O)c3cn(C)cn3)c2O[C@@H]1CN(C)Cc1ccncc1 | inactive
33 | CCCCC(=O)c1ccc(O)cc1 | inactive
34 | O=C(C[C@@H]1C[C@@H]2c3cc(NC(=O)c4ccc5c(c4)OCO5)ccc3O[C@@H]2[C@H](CO)O1)NCCN1CCCCC1 | inactive
35 | Nc1ccn[nH]1 | inactive
36 | Cc1ccc(S(=O)(=O)Nc2ccc3c(c2)C(=O)N([C@@H](C)CO)C[C@H](C)[C@@H](CN(C)S(C)(=O)=O)O3)cc1 | inactive
37 | C[C@@H]1CN([C@H](C)CO)C(=O)c2cc(NC(=O)c3ccccc3)ccc2O[C@@H](C)CCCCO[C@@H]1CN(C)Cc1ccncc1 | inactive
38 | CO[C@@H]1[C@@H](O[C@@H]2O[C@H](C)[C@@H](O[C@H]3C[C@@](C)(O)[C@@H](O)[C@H](C)O3)[C@H](N(C)C)[C@H]2O)[C@@H](CC=O)C[C@@H](C)[C@@H](O[C@H]2CC[C@H](N(C)C)[C@@H](C)O2)/C=C/C=C/C[C@@H](C)OC(=O)C[C@H]1O | inactive
39 | CC12C=CC(=O)C=C1CCC1C2C(=O)CC2(C)C1CCC2(O)C(=O)CO (centres undefined) | inactive
40 | COc1ccc(NC(=O)Nc2ccc3c(c2)C(=O)N([C@@H](C)CO)C[C@@H](C)[C@H](CN(C)Cc2ccccc2)OCCCC[C@H](C)O3)cc1 | active
41 | Cc1noc(C)c1NC(=O)Nc1ccc2c(c1)C(=O)N([C@H](C)CO)C[C@H](C)[C@@H](CN(C)C(=O)Nc1ccccc1)OCCCC[C@@H](C)O2 | inactive
42 | COc1ccc(S(=O)(=O)N(C)C[C@H]2OCc3cn(nn3)CCCC(=O)N([C@H](C)CO)C[C@H]2C)cc1 | inactive
43 | C[C@@H]1CN([C@H](C)CO)S(=O)(=O)c2ccc(C#Cc3ccc(F)cc3)cc2O[C@H]1CN(C)S(=O)(=O)c1ccc(F)cc1 | inactive
44 | COc1ccc([C@@H](NC(=O)C2CCN(CCOc3ccc(Cl)cc3Cl)CC2)c2ccco2)cc1 | inactive

Row | SMILES | cytotoxicity call
45 | O=C(C[C@@H]1C[C@H]2c3cc(NS(=O)(=O)c4ccc(F)cc4)ccc3O[C@H]2[C@H](CO)O1)NCc1ccccc1F | inactive
46 | COC(=O)C1=C(C)NC(C)=C(C(=O)OC)C1 | inactive
47 | O=C1O[C@H](c2ccccc2)[C@H](c2ccccc2)N2[C@H]1[C@@H](C(=O)O)[C@]1(C(=O)Nc3ccc(C#CC4=CCCCC4)cc31)[C@H]2c1ccccc1OCCO | active
48 | O=C1O[C@@H](c2ccccc2)[C@@H](c2ccccc2)N2[C@@H](c3ccccc3OCCO)[C@]3(C(=O)Nc4ccc(C#CC5=CCCCC5)cc43)[C@@H](C(=O)O)[C@H]12 | inactive
49 | CC(C)c1c(O)ccc2c1CCC1C(C)(C=O)CCCC21C (centres undefined) | inactive
50 | COc1ccc(S(=O)(=O)N(C)C[C@@H]2Oc3c(NC(=O)Nc4cccc5ccccc45)cccc3C(=O)N([C@H](C)CO)C[C@@H]2C)cc1 | inactive
51 | COC(=O)C[C@H]1CC[C@@H]2[C@H](COC[C@@H](O)CN2S(=O)(=O)c2cn(C)cn2)O1 | inactive
52 | CC(=O)N[C@H]1[C@H]([C@H](O)[C@H](O)CO)OC(C(=O)O)=C[C@@H]1NC(=N)N | inactive
53 | C[C@H]1CN([C@@H](C)CO)C(=O)c2cc(NC(=O)Cc3cn(C)c4ccccc34)ccc2O[C@@H]1CN(C)Cc1ccc(Cl)c(Cl)c1 | inactive
54 | COc1ccc(NC(=O)Nc2ccc3c(c2)CC(=O)N([C@@H](C)CO)C[C@@H](C)[C@@H](CN(C)CC2CCCCC2)O3)cc1 | inactive
55 | O=C(CN1CCOCC1)NCC[C@H]1CC[C@@H](NC(=O)c2ccc3c(c2)OCO3)[C@@H](CO)O1 | inactive
56 | C[C@H](CO)N1C[C@H](C)[C@@H](CN(C)Cc2ccc(Oc3ccccc3)cc2)Oc2ccc(NC(=O)Nc3cccc4ccccc34)cc2C1=O | inactive
57 | CC(C)NC(=O)N(C)C[C@@H]1Oc2c(NS(=O)(=O)c3cccs3)cccc2C(=O)N([C@@H](C)CO)C[C@@H]1C | inactive
58 | C[C@@H]1CCCCO[C@@H](CN(C)C(=O)Nc2ccc(C(F)(F)F)cc2)[C@H](C)CN([C@H](C)CO)C(=O)c2cc(NC(=O)NC3CCCCC3)ccc2O1 | active
59 | C[C@@]12CC[C@@H]3c4ccc(O)cc4C[C@H](CCCCCCCCC[S@@](=O)CCCC(F)(F)C(F)(F)F)[C@@H]3[C@@H]1CC[C@@H]2O | inactive
60 | COc1cc2c3cc1Oc1cc(ccc1O)O[C@H]1c4c(cc(OC)c(O)c4Oc4ccc(cc4)C[C@@H]3N(C)CC2)CCN1C | inactive
61 | COc1ccc(NC(=O)Nc2ccc3c(c2)CC(=O)N([C@H](C)CO)C[C@@H](C)[C@@H](CN(C)Cc2ccc(C(=O)Nc4ccccc4N)cc2)O3)cc1 | active
62 | C[C@@H]1CCCCO[C@H](CN(C)Cc2ccc3c(c2)OCO3)[C@@H](C)CN([C@H](C)CO)C(=O)c2cc(NC(=O)Nc3ccc4c(c3)OCO4)ccc2O1 | inactive
63 | N[C@@H](Cc1cc(I)c(Oc2ccc(O)c(I)c2)c(I)c1)C(=O)O | inactive
64 | COc1ccc(S(=O)(=O)N(C)C[C@@H]2Oc3ncc(-c4ccncc4)cc3C(=O)N([C@H](C)CO)C[C@H]2C)cc1 | inactive
65 | Cc1cc(N)c2ccccc2[n+]1CCCCCCCCCC[n+]1c(C)cc(N)c2ccccc21.[Cl-].[Cl-] | active
66 | C[C@@H]1CN([C@@H](C)CO)C(=O)c2cc(NS(=O)(=O)c3ccc(F)cc3)ccc2O[C@@H]1CN(C)C(=O)Nc1cccc2ccccc12 | inactive
